# GALK inh = qHTS Assay for Inhibitors of Human Galactokinase (GALK); P51570; AID 1868, 2009; 270,000 compounds, 0.007% hits; Purified GALK, Kinase-Glo residual ATP luminescence; Potency, µM (top dose mostly 57.5 µM), usual class: inhibitors
#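 Compounds were pin-transferred into ATP buffer (35 uM final), then GALK plus galactose (5 nM, 100 uM final) was added. After 1 h at room temperature, Kinase-Glo Plus was added and luminescence read after 10 min.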
# A549 viability = Nrf2 qHTS screen for inhibitors: counterscreen for cytotoxicity; AID 504648, 2011; 390,000 compounds, 0.16% hits; A549 ARE-Fluc cells, CellTiter-Fluor viability, 18-24 h; Potency, µM (highest dose often 46 µM), most hits filed as inhibitors
#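 A549 ARE_Fluc cells in 5% FBS OPTI-MEM were exposed to compounds in concentration-response for 18-24 h at 37 deg C. Viability was read by CellTiter-Fluor fluorescence (Ex 405/Em 525) after 30 min, before the luciferase read.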
# Nrf2 ARE act = qHTS of Nrf2 Activators; AREc32 ARE-luciferase reporter (MCF7-derived line), luminescence, 24 h; Potency, µM (doses to about 46.1 µM), usual class: activators; 410,000 compounds, 0.31% hits; also: nearly all actives have a fitted effect of over 65% in size
#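 AREc32 cells carrying an ARE-driven firefly luciferase, 1000 cells/well in OPTI-MEM with 5% FBS, dosed after overnight attachment and incubated 24 hr at 37 deg C. Steady-Glo luminescence read after 30 min at RT.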
# TrxR1 inh = qHTS Assay for Inhibitors of Mammalian Selenoprotein Thioredoxin Reductase 1 (TrxR1): qHTS; 390,000 compounds, 1% hits; Potency, µM (titrated, usually from 114 µM), hits mostly inhibitors; AID 588453, 2011; Thioredoxin reductase 1, cytoplasmic (Rattus norvegicus), O89049; recombinant rTrxR1, NADPH fluorescence consumption, selenite substrate; also: nearly all actives have a fitted effect of over 65% in size
# Target sequence (O89049 whole entry, looked up): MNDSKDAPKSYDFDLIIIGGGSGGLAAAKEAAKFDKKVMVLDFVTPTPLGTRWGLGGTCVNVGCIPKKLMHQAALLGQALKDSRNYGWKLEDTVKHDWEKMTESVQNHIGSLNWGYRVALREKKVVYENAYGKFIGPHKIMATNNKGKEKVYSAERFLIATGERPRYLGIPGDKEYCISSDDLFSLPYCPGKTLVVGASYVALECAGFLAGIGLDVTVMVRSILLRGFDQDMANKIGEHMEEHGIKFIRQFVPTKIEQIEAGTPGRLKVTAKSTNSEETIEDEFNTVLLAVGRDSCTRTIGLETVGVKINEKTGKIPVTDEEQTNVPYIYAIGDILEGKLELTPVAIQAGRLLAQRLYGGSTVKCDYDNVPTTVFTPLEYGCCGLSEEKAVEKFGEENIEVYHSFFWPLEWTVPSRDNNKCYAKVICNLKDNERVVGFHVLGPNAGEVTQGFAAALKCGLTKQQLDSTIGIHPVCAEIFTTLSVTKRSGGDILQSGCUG
#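 Rat TrxR1 (90 nM in the dispensed reagent) was pre-reduced with 400 uM NADPH for 5 min at room temperature, then incubated with compound for 15 min. After 400 uM selenite was added, NADPH fluorescence (Ex 340/Em 450 nm) was followed for 8 min.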
# TrxR1 substrate = qHTS Assay for Substrates of Mammalian Selenoprotein Thioredoxin Reductase 1 (TrxR1): qHTS | 390,000 compounds, 0.01% hits | Thioredoxin reductase 1, cytoplasmic (Rattus norvegicus), O89049 | Potency, µM (titrated, usually from 114 µM) | purified TrxR1 substrate turnover, NADPH consumption readout; also: nearly all actives have a fitted effect of over 50% in size
#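 Rat TrxR1, dispensed at 90 nM, was prereduced with 400 uM NADPH (final) for 5 min at ~22 deg C, then incubated with compound 15 min before 400 uM selenite. A first-read NADPH fluorescence drop versus no-compound background flagged substrates.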
# Nrf2 inh = Nrf2 qHTS screen for inhibitors; A549 ARE-Fluc reporter, luciferase luminescence, 18-24 h; Potency, µM (doses to about 46 µM), actives largely listed as inhibitors; 360,000 compounds, 2.1% hits; AID 504444, 2011; also: nearly all actives have a fitted effect of over 60% in size
#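 Cells were seeded and rested 2 h, then exposed to compounds for 18-24 h. CellTiter-Fluor was read first as a viability measure. BugLite was added 15 min before the final luminescent read of ARE-luciferase activity in A549 cells.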
# A number is an active result; n = inactive; u = inconclusive; x = not tested or not shown; ! = a repeat was not active; [ ] = remark or other dose. This is a sample that favours compounds with a hit; in the whole collection about 3% have one here. Calls follow the shape of the dose curve; as a rule, active = well fitted curve in the direction sought with a large enough effect; inconclusive = small, poorly fitted or top-dose-only effect, or another doubt; inactive = no such curve, though single readings can be large; an effect the other way counts as inactive or inconclusive.
SMILES,GALK inh,A549 viability,Nrf2 ARE act,TrxR1 inh,TrxR1 substrate,Nrf2 inh
CCOc1cc(/C=C/c2cc(C(F)(F)F)[nH]c(=O)n2)ccc1O,n,u,n[9.22 µM],n,n,21µM
COC(=O)c1ccc(NC(=O)CN2C(=O)c3cccc4cccc2c34)cc1,x,n,n,n,n,n
CCCn1c(N)c(C(=O)CSc2ncn[nH]2)c(=O)n(C)c1=O,x,n,n,n,n,n
CC(=O)c1cccc(Oc2cc(NN3CCCCC3)c([N+](=O)[O-])cc2[N+](=O)[O-])c1,x,u,n,n,n,u
Cc1ccc(-c2noc(-c3nnn(CC(=O)Nc4ccc(C)cc4Cl)c3N)n2)cc1,x,n,n,n,n,n
Cc1cc(N2CCCC2)nc2ccc(NC(=S)NC(C)C)cc12,n,n,n,7.9µM,n,n
COc1cc2c(cc1OC)C(c1ccc(-c3cc(Cl)ccc3Cl)o1)=NCC2,n,u,n,n,n,16µM
CC(C)CN(C(=O)CSc1ccc2c(c1)OCCO2)c1c(N)n(CC(C)C)c(=O)[nH]c1=O,x,n,n,n,n,n
COc1ccc(NC(=O)C(Cl)=C(Cl)Cl)cn1,n,n,u,n,n,n
CCCC1O[C@@H]2CC3C4CCC5=CC(=O)C=C[C@]5(C)C4C(OC(C)=O)C[C@]3(C)[C@]2(C(=O)COC(C)=O)O1 (some centres not stated),n,n,n,n,n,n
N#C/C(=C\c1ccc([N+](=O)[O-])o1)c1nc2ccccc2[nH]1,n,n,u,2.82µM,n,u
CCn1nnc2cc(C(=O)Nc3ccc(Cl)cc3C)ccc21,x,n,n,n,n,n
O=C1/C(=C/c2ccc(O)c(O)c2)SC(=S)N1Nc1ccccc1,n,n,n,n,n,n
CCOC(=O)c1c(NC(=O)CN2CCCCC2)sc2c1CCN(C(=O)OCC)C2,n,u,n,n,n,23µM
COc1ccc(C(=O)N(Cc2cc(OC)c(OC)c(OC)c2)CC2CCCO2)cc1 (configuration not stated),x,n,n,n,n,n
O=[N+]([O-])c1ccc2c(c1)/C(=C/c1ccc(C=S)cc1)C=C2,x,x,x,u,n,x
COc1ccc(Cl)c(Cn2cnc3c(cnn3C(C)(C)C)c2=O)c1,x,x,x,n,n,x
N#Cc1ccc(C(=O)CN2CCN(c3ccccc3)CC2)cc1,n,n,n,50.1µM,n,n
CC(=O)OCCCNc1cc(Sc2ccc(Cl)cc2)c2nonc2c1[N+](=O)[O-],n,n,n[9.22 µM],3.2µM,n,u
C=CC(=O)N1C/C(=C/c2ccccc2)C(=O)/C(=C\c2ccccc2)C1,x,u,u,3.98µM,n[11.4 µM],u
CN(CC(=O)Nc1ccc(Cl)cc1)S(=O)(=O)c1ccc2c(c1)n(C)c(=O)c(=O)n2C,n,n,n,n,n,n
Cc1cc2c(C)cc(=O)[nH]c2cc1NC(=O)CCl,n,n,u,20µM,n,u
Cc1ccc2[nH]c(=O)c(CN(Cc3ccco3)S(=O)(=O)c3c(C)ccc4nsnc34)cc2c1,n,n,n,28.2µM,n,u
CCCC1O[C@@H]2C[C@H]3[C@@H]4CCC5=CC(=O)C=C[C@]5(C)[C@H]4[C@@H](O)C[C@]3(C)[C@]2(C(=O)CO)O1 (some centres not stated),n,n,n,n,n,u
COc1ccc(CCc2nc(-c3ccc(-n4cccc4)cc3)no2)cc1,n,n,n,n,n,16.4µM
SMILES,GALK inh,A549 viability,Nrf2 ARE act,TrxR1 inh,TrxR1 substrate,Nrf2 inh
c1ccc(Cn2c(SCc3nc4ccccc4s3)nnc2-c2ccco2)cc1,n,n,n,10µM,n,x
COc1ccccc1NC(=O)c1sc(Cl)nc1C,n,n,11µM,n,n,n
CC(=O)NNC(=S)NC(=O)C(c1ccccc1)c1ccccc1,n,u,n,n,n,16.4µM
Nc1c(C(=O)c2ccccc2)sc(Nc2ccc(Cl)c(Cl)c2)c1C(=O)Nc1ccccc1,x,u,n,n,n,x
O=C(NNC(=S)NC(=O)c1ccc(Br)cc1)c1ccc([N+](=O)[O-])cc1,n,n,n,n,n,20.6µM
Cc1cccc(Cn2c(-c3cccs3)nc3ccccc32)c1,x,n,n,n,n,n
O=[N+]([O-])c1ccccc1CN1CCN(S(=O)(=O)c2ccccc2)CC1,x,n,n,n,n,16µM
COc1ccc(N(C)C(=O)c2cc(S(=O)(=O)N3CCc4ccccc43)cn2C)c(OC)c1,x,u,n,n,n,18µM
Cc1cc(C)c(NC(=O)Cn2c(=O)n(Cc3ccc4c(c3)OCO4)c(=O)c3ccccc32)c(C)c1,x,n,n,n,n,n
O=C(CSc1ncc(-c2ccccc2)n1CC1CCCO1)N1CCCCC1 (configuration not stated),n,n,n,n,n,n
N/C(=N\OC(=O)c1cccc(Cl)c1)c1ccncc1,n,n,11µM,n,n,n
Cn1nc(CC(=O)Nc2ccc(N3CCN(C(=O)OC(C)(C)C)CC3)cc2)c2ccccc2c1=O,n,n,n,n,n,10.3µM
Cc1ccccc1C(=O)NCc1ccc2c(c1)CCN2C(=O)c1ccccc1,x,n,n,n,n,x
CC(C)(C)n1ncc2c(=O)n(Cc3c(Cl)cccc3Cl)cnc21,x,x,x,n,n,x
C[n+]1ccc(/C=C/c2cc[n+](C)c3ccccc23)c2ccccc21,x,x,x,n,n,x
Cc1ccc(S(=O)(=O)N(Cc2ccccc2)c2ccccc2C(=O)Nc2ccccc2C(=O)NCc2ccco2)cc1,x,n,n,n,n,n
CN1C(=O)C(C)(C)c2cc(S(=O)(=O)NCc3ccc(C(=O)Nc4ccc(Cl)cc4)cc3)ccc21,x,n,n,n,n,18µM
Cc1ccc2[nH]cc(C(c3ccccc3)c3ccc(C)s3)c2c1 (configuration not stated),x,n,n,n,n,u
O=C(Nc1ccccc1)c1nc(S(=O)(=O)Cc2ccccc2F)ncc1Cl,x,x,x,u,n,x
COc1ccc(Cn2c(SCc3ccc(C(=O)NC4CCCCC4)cc3)nc3ccncc32)cc1,x,n,n,n,n,13µM
COc1ccc(CCn2cnc3c([nH]c4ccccc43)c2=O)cc1,n,n,n,n,n,n
Cc1ccc(CNC(=S)NC2CCC(C(C)(C)C)CC2)cc1 (configuration not stated),n,n,n,n,n,20.6µM
COc1ccc(/C=C2\Cc3ccccc3C2=O)cc1OC,n,n,n,n,n,n
Cc1cc2n(n1)SC(Nc1ccc(F)c(Cl)c1)N2 (configuration not stated),n,n,n,14µM,n,n

# Source: PubChem BioAssay (National Center for Advancing Translational Sciences (NCATS))
